# Measured values published in PubChem BioAssay AID1259313 (Sanford-Burnham Center for Chemical Genomics, 2017).
# About 8,500 (2.5%) of roughly 340,000 compounds were called active.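 How the source made its calls: active means melting temperature shift of at least 10% of the positive control shift, at one fixed dose; inactive means the rest.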 For the sample, actives were picked, then their nearest neighbours and some compounds at random.
# System: Glutamate receptor ionotropic, NMDA 3A (GRIN3A) ligand-binding domain
# Test: binders of NR3A ligand-binding domain, primary screen, biophysical, differential scanning fluorimetry, uHTS (AID 1259313)
# Details: NR3A LBD differential scanning fluorimetry, at 25 µM, hits give high values, 0% = protein alone, 100% = glycine-bound protein
row,Structure (SMILES),Tm shift relative to glycine control
1,Cc1ccc(N/C(N)=N/c2nc(C(F)(F)F)cc(C(F)(F)F)n2)cc1,-6.73% (inactive)
2,CC(C)c1c(C(=O)N/N=C/c2ccc(-c3ccccc3)cc2)nnn1-c1nonc1N,1.62% (inactive)
3,c1c2c(cc3sc(N4CCCCC4)nc13)OCCO2,8.4% (inactive)
4,Cc1cccc(NC(=S)Nc2ccc(Cl)c(Cl)c2)c1,14.9% (active)
5,Cc1c(-c2ccccc2)n[nH]c1C(=O)N=Nc1c(O)[nH]c2ccccc12,13.9% (active)
6,CC(Sc1sc(=S)sc1SC(C)C(=O)O)C(=O)O (stereo unspecified),3.28% (inactive)
7,CCCn1c(N)c(N(CCOC)C(=O)C2CCCC2)c(=O)[nH]c1=O,0.34% (inactive)
8,C/C(Cc1ccccc1)=N\NC(=O)CNC(=O)c1ccc2c(c1)OCCO2,12.5% (active)
9,Cc1cccc(-c2nc(Nc3ccc(O)cc3)c3ccccc3n2)c1,44.7% (active)
10,O=C(O)c1ccc([N+](=O)[O-])cc1Sc1ccsc1,1.67% (inactive)
11,CCCC(C)n1[nH]c(=O)c2c(C)cc(C)nc21 (stereo unspecified),-2.91% (inactive)
12,CCOc1ccc(NC(=O)c2ccc(NC(=O)COC(=O)c3ccc(NC(=O)CC#N)cc3)cc2)cc1,9.12% (inactive)
13,O=C(OCC(=O)N1CCc2ccccc21)c1ccc([N+](=O)[O-])cc1,1% (inactive)
14,O=C(CNCCO)NC12CC3CC(CC(C3)C1)C2,-0.61% (inactive)
15,CCc1cc(=O)oc2cc(C)cc(OC(C)C(=O)O)c12 (stereo unspecified),-0.34% (inactive)
16,CC(=O)N1CCN(C(=O)c2cc(-c3ccc(C)o3)nc3ccccc23)CC1,40% (active)
17,CCOC(=O)CNc1nc2ccccc2n2c(C)nnc12,-9.54% (inactive)
18,CCOc1cc(/C=C(\C#N)c2nc(-c3cccs3)c(NC(C)=O)s2)ccc1O,10.9% (active)
19,Cc1ccc(NC(=O)c2cnc(SCC(=O)NCC3CCCO3)n(C)c2=O)cc1 (stereo unspecified),-0.94% (inactive)
20,Cc1ccc(C(=O)NC2CCCC(C)C2C)cc1S(=O)(=O)N1CCCCC1 (stereo unspecified),20.8% (active)
21,COC(=O)C1=C(C)N(C)C(C)=C(C(=O)OC)C1c1cccc(Br)c1,10.9% (active)
22,COc1ccccc1NC(=O)COC(=O)COc1ccccc1F,0.17% (inactive)
23,CCN(Cc1ccncc1)C(=O)c1cccc(S(=O)(=O)N2CCOCC2)c1,0.46% (inactive)

row,Structure (SMILES),Tm shift relative to glycine control
1,NC(=O)C[n+]1cccc(C(N)=O)c1,-0.09% (inactive)
2,COc1cc(-c2c(-c3ccc4c(c3)OCO4)noc2C)ccc1F,-2.27% (inactive)
3,S=C(Nc1ccc(Br)cc1)NC1CCN(Cc2ccccc2)CC1,-2.33% (inactive)
4,COc1ccc(NC(=O)NC2CC3CCCC(C2)N3Cc2ccccc2)cc1 (stereo unspecified),0% (inactive)
5,O=[N+]([O-])c1cccc(/C=N/Nc2ncc(Br)cn2)c1,-2.79% (inactive)
6,O=C(Nc1ccc(C(=O)N2CCOCC2)cc1)Nc1cccc(C(F)(F)F)c1,-5.51% (inactive)
7,O=C(Oc1ccc(F)cc1)N1CCOCC1,1.08% (inactive)
8,CC(OC(=O)CNC(=O)c1cccc(F)c1)C(=O)NC1CCCCC1C (stereo unspecified),-0.43% (inactive)
9,C[C@@H]1ON(C)[C@H]2C[C@H]3c4cc(N5CCN(C)CC5)ccc4CCN3C(=O)[C@@H]12,2.38% (inactive)
10,COc1ccc(NC(=S)N2CCc3cc(OC)c(OC)cc3C2)cc1,-0.36% (inactive)
11,Cc1ccc(S(=O)(=O)N(C)c2ccc(OCC(=O)OCc3ccc(C#N)cc3)cc2)cc1,12.6% (active)
12,CCn1cc(NC(=O)Nc2ccc(OC)c(OC)c2)c(C(N)=O)n1,-1.66% (inactive)
13,NC(=O)c1ccsc1NC(=O)COC(=O)COc1ccc(C=O)cc1,-1% (inactive)
14,COc1ccc(NC(=O)C2CCN(S(=O)(=O)c3ccc4[nH]c(=O)oc4c3)CC2)c(OC)c1,-2.13% (inactive)
15,Cc1ccc(C)c(NC(=O)C2CCCN2C(=O)OC(C)(C)C)c1 (stereo unspecified),4.23% (inactive)
16,c1ccc(-c2cc(N3CCCCC3)c3ccccc3n2)cc1,0.96% (inactive)
17,COC(=O)c1cc(NC(=O)c2cc(C(C)(C)C)nn2Cc2cccc(C)c2)ccc1N1CCOCC1,-0.21% (inactive)
18,O=C(COC(=O)c1c2c(nc3ccccc13)/C(=C\c1cccs1)CCC2)Nc1ccccc1Cl,14.6% (active)
19,O=C(Nc1ccc(N2CCOCC2)nc1)c1c(F)cccc1F,1.58% (inactive)
20,CC(C)N(c1ccccc1)c1ncnc(NCCC(=O)O)c1[N+](=O)[O-],-4.26% (inactive)
21,CCOC(=O)C1(Cc2cccc(OC)c2)CCCN(S(=O)(=O)c2cccnc2)C1 (stereo unspecified),0.32% (inactive)
22,Brc1ccc(-c2csc(N/N=C/c3ccc4c(c3)OCO4)n2)cc1,23.4% (active)
23,CCOC(=O)c1ccc(NC(=O)c2cccnc2)cc1,0.68% (inactive)

row,Structure (SMILES),Tm shift relative to glycine control
1,Cc1ccc(C(=O)COC(=O)CCN2C(=O)C3C4CC(C(Br)C4Br)C3C2=O)cc1 (stereo unspecified),18% (active)
2,COc1ccc(C(CNC(=O)c2cccc(NS(=O)(=O)c3ccc(C)c(F)c3)c2)N2CCCC2)cc1 (stereo unspecified),-1.75% (inactive)
3,CCCCCCCCCCOC(=O)Cn1c(COc2ccc(C)cc2)[n+](C)c2ccccc21,-408% (inactive)
4,COC(=O)C(NS(=O)(=O)c1ccc(F)cc1)c1ccccc1 (stereo unspecified),0% (inactive)
5,CCN=C1SC(CC(=O)Nc2ccc(C)cc2)C(=O)N1CC (stereo unspecified),0.44% (inactive)
6,Cc1ccccc1-n1nnnc1SCCCC(=O)c1ccc(F)cc1,3.17% (inactive)
7,COc1ccc([C@H]2CC(=O)C=C(/C=C/c3ccccc3)C2)cc1,-0.08% (inactive)
8,Cc1nc2ccccc2n1CC(=O)N/N=C/c1cccs1,-4.96% (inactive)
9,O=C(N/N=C/c1ccc(OCC2COCCO2)cc1)c1ccc(Br)cc1 (stereo unspecified),8.82% (inactive)
10,CCCCOP(=O)(c1ccc(N(C)C)cc1)C(O)c1cc(OC)ccc1OC (stereo unspecified),-0.74% (inactive)
11,Cc1nn(C)cc1N1C(=O)c2cccc3c(N)ccc(c23)C1=O,-0.63% (inactive)
12,CCOCCOC(=O)C1=C(C)N(C)C(=O)NC1c1ccccc1F (stereo unspecified),-1.72% (inactive)
13,CC(C)(C)NC(=O)COc1ccc(CNc2ccc3[nH]c(=O)[nH]c3c2)cc1,-1.72% (inactive)
14,NS(=O)(=O)c1ccc(NC(=O)COC(=O)c2ccco2)cc1,-3.86% (inactive)
15,CCOc1ccc2nc(NC(=O)CSc3nc4c(c(=O)n(C)c(=O)n4C)n3CC)sc2c1,1.39% (inactive)
16,N#CCOc1ccc(C2=NO[C@@H]3[C@@H]4C[C@@H]([C@H]5C(=O)N(c6ccc7c(c6)OCO7)C(=O)[C@@H]45)[C@H]23)cc1,-1.3% (inactive)
17,Cc1cccc(NC(=O)NC(=S)NC(=O)c2ccccc2)c1,20.6% (active)
18,N#Cc1ccc(C(c2nnnn2CCc2ccccc2)N2CCCCCC2)cc1 (stereo unspecified),1.53% (inactive)
19,COc1cccc(/C=C/C(=O)Nc2ccc3c(c2)OCCO3)c1,2.64% (inactive)
20,CCOC(=O)N1CCN(C(=O)C(=O)Nc2sc3c(c2C#N)CC(C)(C)OC3)CC1,-1.52% (inactive)
21,O=S(=O)(c1ccc(F)cc1)N1CCN(C(=S)NC2CCCC2)CC1,1.46% (inactive)
22,O=C(Nc1ccc(N2CCOCC2)cc1)c1cccc(S(=O)(=O)N2CCOCC2)c1,1.57% (inactive)
23,O=C(Nc1ccccc1)Nc1nnc(COc2ccccc2F)s1,38.9% (active)

row,Structure (SMILES),Tm shift relative to glycine control
1,CC1(C)CC(=O)C=C(NCCCN2CCCC2=O)C1,-0.27% (inactive)
2,O=C(CCCN1C(=O)CSc2ncccc21)N1CCN(c2cccc(C(F)(F)F)c2)CC1,-1.45% (inactive)
3,Cc1ccc(Nc2nc(N)nc(CN3CCN(Cc4ccccc4)CC3)n2)cc1Cl,-0.21% (inactive)
4,Cc1ccc(Nc2ccccc2N)cc1,0.92% (inactive)
5,CCc1ccc(NC(=O)Cn2nnc(C(=O)NCc3ccc(OC)cc3)c2N)cc1,24.6% (active)
6,O=C(Nc1ccc(C(=O)O)cc1)/C(=C/c1ccc([N+](=O)[O-])cc1)NC(=O)c1ccccc1,0.77% (inactive)
7,O=C(OC1CCCCC1=O)c1cccc(S(=O)(=O)NCc2ccccc2)c1 (stereo unspecified),-0.25% (inactive)
8,O=C(/C=C/c1ccc(F)cc1)Nc1cccc(S(=O)(=O)Nc2cccc(C(F)(F)F)c2)c1,1.46% (inactive)
9,O=C(Nc1ccc(Cl)cn1)c1ccc2c(c1)OCCO2,-0.17% (inactive)
10,O=C(NC(Cc1ccc(O)cc1)C(=O)O)/C(=C/c1ccccc1)NC(=O)c1ccccc1 (stereo unspecified),-1.28% (inactive)
11,COC(=O)c1cc(S(=O)(=O)N2CCN(c3cc(C)ccc3C)CC2)c[nH]1,-17% (inactive)
12,CC(=O)Nc1ccc(NC(=O)CCN2C(=O)C3CC=CCC3C2=O)cc1 (stereo unspecified),-1.24% (inactive)
13,O=C1CN(C(=O)c2cc(F)cc(F)c2)c2ccccc2N1,-2.16% (inactive)
14,Cc1cnc(CN(C)C(=O)C2CCC(=O)N(CCc3cccc(F)c3)C2)[nH]1 (stereo unspecified),-3.25% (inactive)
15,CCOc1ccc(CN2CCN(CCCc3ccccc3)C(CCO)C2)cc1 (stereo unspecified),0.91% (inactive)
16,CCc1cc(=O)oc2cc(C)cc(OCC(=O)N3CCC[C@@H]3C(=O)O)c12,-2.37% (inactive)
17,Cn1cccc1C(=O)OCC(=O)c1ccc(Br)s1,14% (active)
18,COc1ccc2ccccc2c1CNc1nnnn1C,0.15% (inactive)
19,Cc1ccc(CN2C(=O)N/C(=C/c3cc(C)n(-c4ccccn4)c3C)C2=O)cc1,57.7% (active)
20,CSc1cccc(NC(=O)CSc2ccccc2)c1,-11.8% (inactive)
21,C=CCc1cccc(/C=N/NC(=O)COc2ccc(-n3cnnn3)cc2)c1O,24.6% (active)
22,COC(=O)[C@]1(Cc2ccccc2)N[C@H](CN(C)S(=O)(=O)c2ccc(F)cc2)[C@@H]2C(=O)N(Cc3ccccc3)C(=O)[C@@H]21,0.82% (inactive)
